PubChem BioAssay AID1159580 (chemical genetic matrix, 2015)
Screen size: about 5,500 compounds; about 2,000 (36%) were called active. Inconclusive results (about 18%) are left out. Rule as the data show it: active = normalized growth mostly below about 0.91 (no sharp cut-off); inconclusive = no clear call, values can overlap the other calls; inactive = mostly above about 0.92. The list shows a part of the results.

Assay: chemical genetic growth profiling, strain panel (AID 1159580);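 also: tested at 20 µM; growth read once vehicle control cultures reached saturation at 30 °C; 1 = growth at the plate median or of vehicle wells; lower values mean less growth of the strain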
Conditions: S. cerevisiae deletion strains, growth OD

Measured: normalized growth

C[N+]1(C)C2CC(OC(=O)C(CO)c3ccccc3)CC1C1OC12 (stereo unspecified)
inactive: locus YAL013W, strain DEP1, active compounds read low 1.03 | locus YAL040C, strain CLN3, active compounds read low 0.975 | locus YCL061C, strain MRC1 (second series), active compounds read low 0.995 | locus YDR363W, strain ESC2, active compounds read low 0.985 | locus YER002W, strain NOP16, active compounds read low 0.997 | locus YGR229C, strain SMI1, active compounds read low 1.05 | locus YMR263W, strain SAP30, active compounds read low 1 | locus YMR307W, strain GAS1, active compounds read low 1.01 | locus YNL128W, strain TEP1, active compounds read low 0.992 | locus YNL175C, strain NOP13, active compounds read low 0.973 | locus YNL197C, strain WHI3, active compounds read low 0.982 | locus YNL224C, strain SQS1, active compounds read low 0.988 | locus YNL322C, strain KRE1, active compounds read low 1 | locus YOR083W, strain WHI5 (second series), active compounds read low 0.978 | locus YPL055C, strain LGE1, active compounds read low 1.02 | locus YPL241C, strain CIN2, active compounds read low 0.993
